Among the data in the supplement of paper PMC13380429 are morphology score and SARS-CoV-2 infection rate values, retold here.

Test [1] relates to Vero E6 infected with SARS-CoV-2. Description: morphology score (similarity to uninfected cells); higher = more like uninfected cells. Particulars: 24 h.
Test [2] shares this test system. Kind of test: SARS-CoV-2 infection rate relative to infected DMSO; higher = more infection, active = 60 or less. Particulars: 24 h.

In test [1], `CC(C)(C)NCC(O)c1ccccc1Cl` (centres undefined) [tulobuterol] (10 µM) returned a morphology score of -0.0152. Moreover, the SARS-CoV-2 infection rate in test [2] is 115% (inactive).
The matching figures for `CC(NC(=O)c1ccccc1/N=C/c1c(O)ccc2ccccc12)c1ccccc1` (centres undefined) [sirtinol] (10 µM): 0.0701 and 99% (inactive).
Turning to `C[C@]12CC[C@@H]3c4ccc(O)cc4CC[C@H]3[C@@H]1C[C@@H](O)[C@@H]2O` [estriol] (10 µM), the morphology score in test [1] is -0.0117. For the same compound, the SARS-CoV-2 infection rate in test [2] is 108% (inactive).
In test [1], `CN1CCC(=C2c3ccccc3C=Cc3ccccc32)CC1` [cyproheptadine] (0.833333 µM) displayed a morphology score of 0.0226. Moreover, in test [2], the SARS-CoV-2 infection rate was 102% (inactive).
Regarding `Fc1cc(-c2cccc3ncc(-c4cnn(C5CCNCC5)c4)nc23)cc(F)c1CN1CCOCC1` (0.833333 µM), the morphology score in test [1] was 0.0457. Also, in test [2], the SARS-CoV-2 infection rate is 116% (inactive).
On to `CN1CCN(C(c2ccccc2)c2ccc(Cl)cc2)CC1` (centres undefined) [chlorcyclizine] (10 µM), for which, in test [1], the morphology score was 0.134. Further, in test [2], the SARS-CoV-2 infection rate was 102% (inactive).
Regarding `C[C@@H]1O[C@@H](OC[C@H]2O[C@@H](Oc3c(-c4ccc(O)c(O)c4)oc4cc(O)cc(O)c4c3=O)[C@H](O)[C@@H](O)[C@@H]2O)[C@H](O)[C@H](O)[C@H]1O` [rutin] (10 µM), in test [1], the morphology score was -0.197. In test [2], the SARS-CoV-2 infection rate is 112% (inactive).
In the case of `NC(=O)N1C(=O)/C(=C(\O)c2cccs2)c2cc(Cl)ccc21` [tenidap] (10 µM), in test [1], the morphology score was 0.0356. Besides, in test [2], the SARS-CoV-2 infection rate is 91% (inactive).
In test [1], `CC(=O)O[C@H]1C[C@@H]2CC[C@@H]3[C@H](CC[C@@]4(C)[C@H]3C[C@H]([N+]3(C)CCCCC3)[C@@H]4OC(C)=O)[C@@]2(C)C[C@@H]1[N+]1(C)CCCCC1` [pancuronium] (10 µM) had a morphology score of 0.254. Further, the SARS-CoV-2 infection rate in test [2] was 102% (inactive).
On to `CN(C)CCOC(c1ccccc1)c1ccccc1` [diphenhydramine] (10 µM), for which, in test [1], the morphology score is 0.203. In addition, the SARS-CoV-2 infection rate in test [2] is 86.5% (inactive).
`CC#C[C@@H](CC(=O)O)c1ccc(OCc2cccc(-c3ccc(C(F)(F)F)cc3)c2)cc1` (10 µM) returned a morphology score in test [1] of 0.0803. Moreover, the SARS-CoV-2 infection rate in test [2] was 108% (inactive).
On to `COc1cc2c(NC3CCN(C)CC3)nc(N3CCCN(C)CC3)nc2cc1OCCOCCN(C)C` (10 µM), for which the morphology score in test [1] was 0.108. For the same compound, the SARS-CoV-2 infection rate in test [2] was 110% (inactive).
For the compound `CC(=O)OCC(=O)[C@@]1(O)CC[C@H]2[C@@H]3CCC4=CC(=O)C=C[C@]4(C)[C@H]3[C@@H](O)C[C@@]21C` [prednisolone-acetate] (10 µM), the morphology score in test [1] is -0.148. For the same compound, the SARS-CoV-2 infection rate in test [2] was 108% (inactive).
As to `Cc1cccc(-c2[nH]c(CNc3ccccc3F)nc2-c2ccc3ncnn3c2)n1` (10 µM), the morphology score in test [1] amounted to 0.295. The SARS-CoV-2 infection rate in test [2] was 109% (inactive).
Turning to `CC[C@@]1(O)C(=O)OCc2c1cc1n(c2=O)Cc2cc3c(CN(C)C)c(O)ccc3nc2-1` [topotecan] (10 µM), in test [1], the morphology score amounted to 0.0619. In test [2], the SARS-CoV-2 infection rate was 108% (inactive).
Take `O=[N+]([O-])c1cc2nc(O)c(O)nc2cc1[N+](=O)[O-]` (10 µM): in test [1], the morphology score is 0.165. Also, the SARS-CoV-2 infection rate in test [2] is 100% (inactive).
Compound `CCOC(=O)c1c(O)nc2cccc3c2c1-c1ccccc1C3=O` (10 µM) displayed a morphology score in test [1] of -0.157. Also, the SARS-CoV-2 infection rate in test [2] was 117% (inactive).
On to `O=C(/C=C\n1cnc(-c2cc(C(F)(F)F)cc(C(F)(F)F)c2)n1)NNc1cnccn1` [selinexor] (10 µM), for which the morphology score in test [1] was -0.235. Further, the SARS-CoV-2 infection rate in test [2] was 106% (inactive).
Take `COc1cc(C(=O)NS(=O)(=O)c2ccccc2C)ccc1Cc1cn(C)c2ccc(NC(=O)OC3CCCC3)cc12` [zafirlukast] (10 µM): the morphology score in test [1] is 0.282. Further, the SARS-CoV-2 infection rate in test [2] is 105% (inactive).
In test [1], `O=C(Nc1ccccc1-c1cn2c(CN3CCNCC3)csc2n1)c1cnc2ccccc2n1` (0.833333 µM) displayed a morphology score of 0.075. Besides, the SARS-CoV-2 infection rate in test [2] was 114% (inactive).
As for `NC(=O)Cc1cccc(C(=O)c2ccccc2)c1N` [nepafenac] (10 µM), the morphology score in test [1] was determined as 0.0605. Moreover, the SARS-CoV-2 infection rate in test [2] was 120% (inactive).
With `CCOC(=O)[C@H](CCc1ccccc1)N[C@@H](C)C(=O)N1CCC[C@H]1C(=O)O` [enalapril] (10 µM), the morphology score in test [1] came to 0.198. Besides, the SARS-CoV-2 infection rate in test [2] is 96.5% (inactive).
`O=C(O)C(=O)Nc1cccc(-c2nnn[nH]2)c1` [acitazanolast] (10 µM): the morphology score in test [1] came to 0.235. The SARS-CoV-2 infection rate in test [2] is 95% (inactive).
Consider `FC(F)(F)c1ccc(CNc2ccc(Cc3c[nH]c4ncc(Cl)cc34)cn2)cn1` [pexidartinib] (10 µM), for which the morphology score in test [1] worked out at 0.473. Besides, the SARS-CoV-2 infection rate in test [2] was 77.5% (inactive).
The compound `CN(C)[C@@H](CCOc1cccc2ccccc12)c1ccccc1` [dapoxetine] (10 µM) returned a morphology score in test [1] of 0.467. In addition, the SARS-CoV-2 infection rate in test [2] is 76% (inactive).
The matching figures for `N#Cc1c(-c2ccccc2)cc(-c2cc(Br)ccc2O)[nH]c1=O` (10 µM): 0.048 and 110% (inactive).
Turning to `CCCCCCCCCCCCCCCCCC(=O)OC[C@@H](O)[C@H]1OC[C@H](O)[C@H]1O` [sorbitan-monostearate] (10 µM), the morphology score in test [1] stood at 0.0535. Moreover, the SARS-CoV-2 infection rate in test [2] is 97.5% (inactive).
